In the library only some 19% were active in any assay of this set; here they are far more common.
HT1080-NT tox = kills 2HG-producing HT-1080-NT fibrosarcoma cells. Potency, µM (top dose mostly 46.1 µM), inactives show top-dose activity, negative = less viability, most hits filed as cytotoxic. HT-1080-NT fibrosarcoma viability, CellTiter-Glo ATP luminescence, 48 h. 360,000 tested, 1.6% active;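 note: NT is the 2HG producing partner of a matched IDH1 knockdown line; potency is the fitted concentration of half-maximal effect; 0% = DMSO-treated cells and -100% = media-only wells without cells; nearly all actives have a fitted effect of over 55% in size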
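HT-1080-NT fibrosarcoma cells (2HG-overproducing), 750 cells/well in RPMI with 5% FBS, dosed after 2 h and incubated 48 h at 37C. CellTiter-Glo luminescence normalized to DMSO and no-cell wells; concentration-response curves fitted and classed.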
TDP1 cell CPT = growth inhibition of DT40 Tdp1-/-;hTDP1 cells with camptothecin (screen for TDP1 inhibitors) | chicken DT40 Tdp1-/-;hTDP1 cells + 20 nM CPT, ATP luminescence, 48 h | Potency, µM (titrated, usually from 46.2 µM), for inactives: top-dose activity change, negative = growth inhibition, usual class: inhibitors | 420,000 tested, 12% active | AID 686979; note: potency is the fitted concentration of half-maximal effect; nearly all actives have a fitted effect of over 55% in size
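Cell growth measured by CellTiter-Glo luminescence after a minimum 48 h, 37 C compound exposure with 20 nM CPT in Tdp1-knockout DT40 cells stably expressing hTDP1, seeded 400/well; qHTS titration format.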
IL-1B inflam inh = inhibitors of inflammasome signaling (IL-1 beta secretion); 360,000 tested, 4.7% active; activity change, % at 57.5 µM; THP-1 LPS/ATP IL-1B secretion, AlphaLISA, 16 h; active compounds read low; in the data active = activity change below about -50%; inconclusive = mostly about -30% to -49%
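THP-1 cells pretreated 1 hr with compounds (up to 57.5 uM final), then stimulated with LPS (250 ng/mL final) plus ATP (1.25 mM final); secreted IL-1B measured by AlphaLISA after 16 hr, decreased signal indicating inhibition.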
HT1080 IDH1KD tx = HT-1080 IDH1 knockdown cell toxicity (counter line); Potency, µM (highest dose often 46.1 µM), for the others: at the highest dose activity, negative = toxicity, usual class: cytotoxic; HT-1080 IDH1 knockdown viability, ATP luminescence, 48 h; 360,000 tested, 2% active; AID 686971;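 note: potency is the fitted concentration of half-maximal effect; 0% = DMSO wells and -100% = cell-free medium wells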
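In this qHTS, HT-1080 cells depleted of IDH1 are exposed for 48 h at 37 °C to compound titrations. Toxicity is scored from CellTiter-Glo luminescence, with DMSO as full viability and medium alone as none.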
TDP1 cell noCPT = qHTS for Inhibitors of human tyrosyl-DNA phosphodiesterase 1 (TDP1): qHTS in cells in absence of CPT | 420,000 tested, 15% active | Potency, µM (series often up to 46.2 µM), inactives show top-dose activity change, negative = growth inhibition, hits mostly inhibitors | DT40 Tdp1-/- hTDP1 cells, no CPT, ATP luminescence, 48 h; note: potency is the fitted concentration of half-maximal effect; nearly all actives have a fitted effect of over 55% in size
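Chicken DT40 Tdp1-/- cells complemented with human TDP1, screened without camptothecin (DMSO vehicle only), 400 cells/well. Compounds pin-transferred, cells incubated at 37 °C for at least 48 hr. Growth read as ATP-dependent luminescence (CellTiter-Glo, 30 min at RT).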
An asterisk follows results filed as active; ? = inconclusive; · = no result given; ! = a repeat was not active. Unless noted, calls come from the whole dose curve; as a rule, active = well fitted curve in the direction sought with a large enough effect; inconclusive = small, poorly fitted or top-dose-only effect, or another doubt; inactive = no such curve, though single readings can be large; an effect the other way counts as inactive or inconclusive. Unless noted, % is set by controls: 0 for no effect and ±100 for the full control effect.

SMILES	HT1080-NT tox	TDP1 cell CPT	IL-1B inflam inh	HT1080 IDH1KD tx	TDP1 cell noCPT
Cc1ccc(OCC(=O)Nc2ccccc2C(=O)OCc2cc(=O)n3ccsc3n2)cc1	·	4%	·	·	-14%
N#Cc1ccc(NC(=O)COC(=O)C2Cc3ccccc3CN2C(=O)c2ccccc2)cc1 (configuration not stated)	-16%	9.2µM*	-8	1%	16µM*
COc1cccc(NC(=O)c2cc(-c3ccco3)nc3ccccc23)c1	0%	-14%	-12	-1%	?
CC1CCN(c2ccc3nnc(CCC(=O)N4CCN(c5ccccc5F)CC4)n3n2)CC1	0%	23µM*	-12	13%	15µM*
CCCNC(=O)CSc1cn(CC(=O)N2CCCCCC2)c2ccccc12	·	-18%	·	·	-22%
COc1ccc(C(=O)Nc2scc(-c3ccc(Cl)cc3Cl)c2C(N)=O)cc1	12%	?	?	1%	15µM*
CCC(C(=O)OC)n1nnc2sc(-c3ccccc3)cc2c1=O (configuration not stated)	·	?	·	·	15µM*
COc1ccc([C@H]2/C=C\CN(C(=O)c3ccccc3)[C@@H](C)C(=O)N2Cc2ccc(F)cc2)cc1	-7%	?	0	-18%	23µM*
O=C1NC[C@@H](CCCCN2C[C@H](Cc3ccc(O)cc3)N(CCc3ccccc3)C(=O)C2=O)N(Cc2ccccc2)C1=O	21%	9%	-5	25%	-20%
COc1ccccc1CCC(=O)O	·	-9%	·	·	-1%
COc1ccnc(Oc2ccc(F)cc2)c1C(=O)N/C=N/OCc1ccc(F)cc1Cl	3%	?	-64*	-14%	?
NC(=O)C1(C(N)=O)OC1c1ccc(Cl)c(Cl)c1 (configuration not stated)	12%	0%	-9	8%	7%
O=C(CC12CC3CC(CC(C3)C1)C2)NC(=S)NCc1ccccc1	11%	?	-10	14%	18µM*
Cc1cccc(C(C(=O)NC2CCCCC2)N(C(=O)c2csnn2)C2CC2)c1 (configuration not stated)	22%	-7%	5	0%	-17%
CCc1cc2c(=O)c(-c3nc4ccccc4n3C)c(C)oc2c(CN2CCN(CCO)CC2)c1O	?	16µM*	-4	-4%	?
CCCCNC(=O)CCc1c(C)nc2c(c(C)nn2-c2ccccc2)c1C	2%	18µM*	-10	-1%	18µM*
COc1cc(C(C)=O)ccc1Oc1ncnc2c1cnn2-c1ccccc1	1%	?	-2	10%	?
CCOC(=O)C(C)Sc1nc2c(cnn2-c2ccc(F)cc2)c(=O)[nH]1 (configuration not stated)	-10%	21µM*	75	-7%	?
Cc1cc2nnn(-c3nnc(-c4ccccc4)c4ccccc34)c2cc1C	22%	26µM*	9	17%	?
O=[N+]([O-])c1ccc(Nc2nc(N/N=C/c3cccc(F)c3)nc(N3CCCC3)n2)cc1	-10%	6.5µM*	?	-12%	8.2µM*
C=CCOC(=O)C1=C(C)OC(N)=C(C#N)C1c1c(C)nn(-c2ccccc2)c1Cl (configuration not stated)	1%	?	-13	-2%	9.2µM*
Cc1ccc(N(CC(=O)NCc2ccc3c(c2)OCO3)C(=O)CCC(=O)Nc2ccccn2)cc1	-8%	-17%	0	-4%	?
O=C(OCc1ccccc1)c1cnc(Cl)c(Cl)c1	0%	-1%	-4	7%	0%
Cc1cccc(C)c1NC(=O)CSCc1cnn(-c2ccccc2)c1-n1cccc1	·	10µM*	·	·	10µM*
Cc1[nH]c(=O)[nH]c(=O)c1/C=N/NC(=O)CCCCCNC(=O)OC(C)(C)C	29%	-29%	13	21%	-20%
SMILES	HT1080-NT tox	TDP1 cell CPT	IL-1B inflam inh	HT1080 IDH1KD tx	TDP1 cell noCPT
Cc1ccc([C@H]2C[C@@H](n3cc(-c4ccc(F)cc4)nn3)[C@H](O)CN2C(=O)c2cccs2)cc1	-19%	18µM*	-6	-10%	15µM*
CSc1nc2ccc(NC(=O)C3CC(=O)N(Cc4ccccc4)C3)cc2s1 (configuration not stated)	0%	-17%	78	-4%	?
O=[N+]([O-])c1ccc(/C=N/NC2=NS(=O)(=O)c3ccccc32)cc1	-4%	-13%	-17	-5%	4%
Cc1c(C(=O)Nc2ccc(C(C)C)cc2)sc2nc[nH]c(=O)c12	·	21µM*	·	·	18µM*
O=C(CCCN1C(=O)C(c2ccccc2)Oc2cccnc21)Nc1ccccc1C(F)(F)F (configuration not stated)	·	-17%	·	·	2%
Nc1ncnc(Sc2ccc(Cl)cc2)c1[N+](=O)[O-]	-3%	4.6µM*	?	-14%	5.8µM*
COc1ccc(/C=C/C(=O)c2ccc([N+](=O)[O-])o2)cc1	?	2.3µM*	-14	18µM*	2.6µM*
Nc1nc(C(c2ccccc2)c2ccccc2)cs1	-22%	?	-7	-12%	?
CCOc1ccccc1C(=O)NC1CCN(CC(=O)Nc2cc(OC)ccc2OC)CC1	12%	21µM*	4	3%	16µM*
COC(=O)c1c(NC(=O)CN2C(=O)NC3(CCC(C(C)(C)C)CC3)C2=O)sc2c1CCCCC2 (configuration not stated)	4%	-29%	17	7%	?
CCC[C@@H]1C[C@@H](C(=O)N[C@@H]([C@H]2O[C@H](SC)[C@H](OP(=O)(O)O)[C@@H](O)[C@H]2O)[C@H](C)Cl)N(C)C1	·	-5%	·	·	-4%
COc1cccc(C(=O)Nc2cccc(OCC(=O)c3ccccc3)c2)c1	0%	23µM*	-1	-20%	?
CCOc1ccc(CNc2ccc3c(c2)ncn3C)cc1	5%	-12%	-6	1%	?
CC(C)(C)OC(=O)C[C@@H]1C/C=C\C[C@H](CC(=O)N[C@H](CO)Cc2ccccc2)C(=O)N[C@@H](Cc2c[nH]c3ccccc23)COC1=O	2%	26µM*	-7	-3%	?
O=C(COC(=O)CNC(=O)c1ccc(Cl)cc1Cl)NC(=O)NCc1ccccc1	3%	-28%	-16	2%	-24%
CCCN(C(=O)Cn1ncc2c(=O)oc3ccccc3c21)c1cccc(C)c1	4%	23µM*!	14	0%	21µM*
COc1ccc(N2CCN(C(=O)C3CCN(c4nc5ccc(C)cc5[nH]4)CC3)CC2)cc1	·	10µM*	·	·	8.2µM*
Cc1ccc(C)c(N2CCN(CCCNC(=O)c3cnn(-c4ccccc4Cl)c3C3CCN(C(=O)OC(C)(C)C)CC3)CC2)c1	·	4.6µM*	·	·	4.6µM*
CCOC(=O)CNS(=O)(=O)c1cc(-c2nn(C)c(=O)c3ccccc23)ccc1C	2%	?	-92*	0%	?
COC(=O)c1ccc(N2C(=O)Cc3cc(OC)c(OC)cc3C2c2ccc(F)cc2)cc1 (configuration not stated)	·	15µM*	·	·	?
Cc1ccc(S(=O)(=O)N(C)c2ccc(OC(=O)CN3C(=O)NC4(CCCC4)C3=O)cc2)cc1C	0%	-16%	4	-8%	-12%
